Results on six sequences are retold here after the supplement of paper PMC6555819.

Holding throughout (assay): PBM binding z-score (relative to random genomic background probes); higher = stronger binding; sequences stand for … in GC…GCGATTGACAGCGTAGAATGAAGG
For assay [1], the system named is FXR:RXRa (NR concentration 270 nM, RXRa partner concentration 90 nM). The method, boiled down: (§1)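 Random background probes are the reference for binding z-scores. These scores derive from regression-normalized fluorescence on custom Agilent 4×180K protein-binding microarrays incubated 1 h with ligand-free nuclear receptor dimers. Binding was detected with antibodies against each partner (one per run).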

Assay [2] concerns LXRa:RXRa (NR concentration 270 nM, RXRa partner concentration 90 nM). The method, boiled down:
as §1

The test system of assay [3] is LXRa homodimer (NR concentration 270 nM). The method, boiled down:
as §1

For assay [4], the system named is LXRb:RXRa (NR concentration 270 nM, RXRa partner concentration 90 nM). The method, boiled down: as §1
The subject of assay [5] is LXRb homodimer (NR concentration 270 nM). The method, boiled down:
as §1

Assay [6] has as its system PPARa:RXRa (NR concentration 270 nM, RXRa partner concentration 90 nM). In outline:
as §1

In assay [7] the test system is PPARg:RXRa (NR concentration 180 nM, RXRa partner concentration 90 nM). In outline:
as §1

In assay [8] the test system is PPARg:RXRa 270nM:90nM, anti-RXR (NR concentration 270 nM, RXRa partner concentration 90 nM). The method, boiled down: as §1
For assay [9], the system named is PPARg:RXRa 30nM:10nM, anti-RXR (NR concentration 30 nM, RXRa partner concentration 10 nM). In outline:
as §1

Assay [10] has as its system PPARg:RXRa 90nM:30nM, anti-RXR (NR concentration 90 nM, RXRa partner concentration 30 nM). In outline:
as §1

The subject of assay [11] is PPARg:RXRa DBDmut IVT, anti-RXR (DBD mutation: RXRa K156A/R161A, NR concentration 270 nM, RXRa partner concentration 90 nM). The method, boiled down:
as §1

Assay [12] relates to PPARg:RXRa IVT, anti-PPARg (NR concentration 270 nM, RXRa partner concentration 90 nM). In outline:
as §1

Assay [13] concerns PPARg DBDmut:RXRa IVT, anti-PPARg (DBD mutation: PPARg1 K132A/R137A, NR concentration 270 nM, RXRa partner concentration 90 nM). The method, boiled down: as §1
The subject of assay [14] is PPARg DBDmut IVT, anti-PPARg (DBD mutation: PPARg1 K132A/R137A, NR concentration 270 nM). In outline: as §1
In assay [15] the test system is PPARg homodimer (NR concentration 180 nM). The method, boiled down: as §1
For assay [16], the system named is PXR:RXRa (NR concentration 270 nM, RXRa partner concentration 90 nM). The method, boiled down:
as §1

The test system of assay [17] is PXR homodimer (NR concentration 270 nM). The method, boiled down:
as §1

Assay [18] has as its system RARa:RXR (NR concentration 270 nM, RXRa partner concentration 90 nM). In outline: as §1
Assay [19] deals with RARa homodimer (NR concentration 270 nM). The method, boiled down: as §1
The subject of assay [20] is RARb:RXRa (NR concentration 270 nM, RXRa partner concentration 90 nM). The method, boiled down:
as §1

For the sequence AGTCAAAGTTCACTGGGTAACGTAAGATTCAGCT, the PBM binding z-score in assay [1] amounted to 5.3; in assay [2] it was 5.02; in [3], 3.18; in assay [4], 2.98; in assay [5], 0.65; in [6], 4.78. For the same sequence, the PBM binding z-score turned out to be 7.5 in assay [7]; 6.72 in [8]; 3.78 in assay [9]; 6.4 in [10]; 2.75 in [11]; 4.82 in assay [12]. The PBM binding z-score in [13] came to 1.38; in [14], 0.335; in assay [15] it was 2.63; in assay [16] it was 4.4; in assay [17] it was 3.47; in assay [18], 3.63. For the same sequence, the PBM binding z-score is 1.43 in assay [19] and 4.81 in assay [20].
For AGAACGAGGGCACGCTGACTTGATAGCAGAGTAG, the PBM binding z-score in assay [1] is 0.758; in assay [2], 0.896; in assay [3], -0.482; in assay [4] it was 0.363; in assay [5], -0.85; in assay [6], 2.31. The PBM binding z-score in [7] was determined as 2.29; in [8], 1.85; in assay [9], 0.503; in assay [10], 1.18; in [11] it was 3.96; in [12] it was 4.19. Further, the PBM binding z-score was 0.288 in assay [13]; 0.937 in [14]; -0.0871 in [15]; 0.461 in assay [16]; -0.269 in assay [17]; 0.898 in assay [18]. The PBM binding z-score was -0.516 in assay [19] and 2.44 in assay [20].
Take GCGACTTGGGCAAAGCAGGTTACCATAAGGTTGG: the PBM binding z-score was -0.371 in assay [1]; -0.57 in assay [2]; -0.467 in assay [3]; -0.537 in assay [4]; -1.29 in assay [5]; 0.243 in assay [6]. For the same sequence, the PBM binding z-score in [7] is 0.451; in [8], -0.351; in assay [9], -0.654; in [10], -0.41; in assay [11], -0.00446; in assay [12] it was -0.245. Further, the PBM binding z-score was -0.728 in [13]; -1.56 in assay [14]; -0.641 in assay [15]; -0.189 in [16]; -0.923 in assay [17]; 0.287 in assay [18]. The PBM binding z-score is -1.35 in assay [19] and -0.0319 in [20].
As to AGTCAAAGTTCAGGAAGAGGTAACGTAAAGCACG, the PBM binding z-score in assay [1] was 3.92; in [2], 3.76; in assay [3] it was 0.911; in assay [4], 2.07; in assay [5], 0.602; in assay [6], 3.54. Also, the PBM binding z-score in assay [7] is 4.98; in assay [8] it was 4.92; in assay [9], 1.98; in assay [10], 3.88; in assay [11], 0.106; in [12] it was 2.18. In addition, the PBM binding z-score is 0.684 in assay [13]; 0.616 in assay [14]; 2.21 in [15]; 2.84 in assay [16]; 0.943 in [17]; 3.04 in [18]. Besides, the PBM binding z-score in assay [19] came to 0.831; in assay [20] it was 4.45.
Regarding AATACAGGTTCATCGTAGGCCAGAGTACGCACAG, the PBM binding z-score in assay [1] stood at 3.44; in [2], 4.91; in [3], 1.85; in assay [4], 2.3; in assay [5], 0.451; in [6] it was 3.19. The PBM binding z-score in assay [7] is 1.67; in assay [8], 1.31; in assay [9], 0.478; in assay [10] it was 0.764; in assay [11], 0.0837; in assay [12] it was 0.966. In addition, the PBM binding z-score came out at 1.55 in assay [13]; 1.09 in assay [14]; 0.907 in [15]; 3.55 in assay [16]; 1.4 in [17]; 2.46 in assay [18]. Besides, the PBM binding z-score in assay [19] amounted to 0.533; in [20] it was 1.8.
As to CCTAGGAGGCCAATCTGGGTCACTCAAGGCTTGA, the PBM binding z-score is 1.29 in assay [1]; 2.42 in [2]; -0.439 in assay [3]; 1.35 in assay [4]; -1.2 in assay [5]; 3.35 in assay [6]. Further, the PBM binding z-score in assay [7] came to 2.59; in assay [8] it was 2.49; in [9], 0.067; in assay [10], 1.85; in assay [11], 4.15; in assay [12] it was 5.21. Further, the PBM binding z-score in [13] is -0.00134; in assay [14], -1.3; in assay [15] it was 0.591; in assay [16], 1.97; in assay [17] it was -0.291; in assay [18], 1.64. For the same sequence, the values for the PBM binding z-score in assay [19] and in assay [20] were -0.236 and 1.94, respectively.
